The record followed here is PubChem BioAssay AID651812 (National Center for Advancing Translational Sciences (NCATS), 2012).

Hit rate of the full screen: of about 2,100 compounds, about 650 (31%) were called active. Inconclusive results (about 16%) are left out. Calls come from the whole dose curve; as a rule, active = well fitted inhibition curve with a large enough effect; inconclusive = small, poorly fitted or top-dose-only effect; inactive = flat fitted curve, though single readings scatter. The list shows a part of the results. A call without a number means that no potency is given here.
Potency is the fitted concentration of half-maximal effect.

The experiment can be described thus: qHTS for inhibitors of Vif-A3G interactions: Cherry picks. Note: nearly all actives have a fitted effect of over 80% in size. To be noted: HeLa A3G-eYFP + Vif (tagged APOBEC3G with the HIV-1 protein that degrades it), 24 h; Potency: eYFP fluorescence increase; series mostly up to 36.9 µM. Put shortly: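 Cherry-picked compounds tested at several concentrations on A3G-eYFP/Vif HeLa cells for 24 hours; loss of Vif-driven degradation read as eYFP fluorescence by cytometric plate imaging, 488 nm excitation, 500-530 nm emission.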
A general note: qHTS replaces the single test concentration by a dilution series.
`Cc1c(C(=O)OC2CCCCC2)[nH]c2c1C(=O)CC(c1ccccc1Cl)C2` (stereo unspecified): the Potency result is “inactive”.

On to `CN(C)CCCNc1cc(N2CCN(C3CCCCC3)CC2)c2noc3c2c1C(=O)c1ccccc1-3`, for which the Potency is 20.6 µM (active).

Regarding `COc1cc2c(cc1OC)C(C)N(C(=O)c1cc(C)on1)CC2` (stereo unspecified), the Potency entry was “inactive”.

Turning to `Cc1ccccc1NC(=O)c1sc2nc3c(c(-c4ccco4)c2c1N)CCC3`, the Potency result was “inactive”.

`Cc1cc(/C=C2\NC(=S)N(C)C2=O)ccc1N1CCCC1`: the Potency was 8.86 µM (active).

`Cn1cccc1/C=C1\SC(=Nc2cccc(O)c2)NC1=O`: the Potency result is “inactive”.

`CCOc1ccccc1OCC(=O)N/N=C(\C)Cc1ccc(OC)cc1`: the Potency result was “inactive”.

Take `COc1ccc(C(=O)Nc2cccc(/C=C/c3nc4ccccc4c(=O)[nH]3)c2)cc1`: the Potency entry is “inactive”.

As to `Cc1ccc(Nc2nc(Cl)c(C=O)s2)cc1Cl`, the Potency is 16.4 µM (active).

Regarding `ClCc1nc2ccccc2n1Cc1ccccc1`, the Potency was 16.4 µM (active).

Consider `CC1C/C(=C/c2cccs2)C(=O)/C(=C/c2cccs2)C1` (stereo unspecified), for which the Potency result was “inactive”.

With `COc1ccc2cc(C(=O)C3CCCN(Cc4ccccn4)C3)ccc2c1` (stereo unspecified), the Potency result was “inactive”.

`COC(=O)c1nnn(-c2nonc2N)c1CN1CCc2ccccc21`: the Potency entry is “inactive”.

For `CN1/C(=C\C=C(C#N)C#N)C(C)(C)c2ccccc21`, the Potency was 20.6 µM (active).

For the molecule `COc1ccc(NC(=O)C2Cc3c(-c4cccc(NC(C)=O)c4)ccnc3O2)cn1` (stereo unspecified), the Potency entry was “inactive”.

`Cc1ccc2[nH]cc(/C=C/c3cc[n+](C)cc3)c2c1`: the Potency was 4.44 µM (active).

In the case of `CCOc1ccc(/C=N/NC(=O)c2cc3c(OC)cc(OC)c(OC)c3[nH]2)cc1`, the Potency entry is “inactive”.

In the case of `CN(C)c1ccc(/C=C2\C(=N)N3N=C(CC(=O)N4CCCCC4)SC3=NC2=O)cc1`, the Potency was 18.4 µM (active).

For `CCOc1ccccc1Nc1nnc(-c2cc3cc(OC)ccc3oc2=O)s1`, the Potency was 7.31 µM (active).

Turning to `COc1ccc(NC(=O)c2sc3nc(C(F)(F)F)cc(C)c3c2N)cc1OC`, the Potency was 23.1 µM (active).

`Cc1cc(C(F)(F)F)c2c(N)c(C(=O)Nc3cc(C)on3)sc2n1`: the Potency is 8.2 µM (active).

On to `O=C(CC1CC2CCC1C2)Nc1nc(-c2ccccn2)cs1` (stereo unspecified), for which the Potency entry was “inactive”.

Consider `CCC(=O)Nc1nc2ccc(NC(=O)c3cc(OC)c(OC)c(OC)c3)cc2s1`, for which the Potency result was “inactive”.

In the case of `COC(=O)c1c(N2C(=O)[C@H]3[C@@H](C2=O)[C@]2(C(=O)Nc4c(C)cccc42)N2CCC[C@@H]32)sc(C)c1C`, the Potency result is “inactive”.

`C/C(=N\Nc1nccnc1Cl)c1ccc(Cl)c(Cl)c1`: the Potency result is “inactive”.

As for `Cc1cc(N2CCCC2)ccc1/C=C1/C(=O)N(C)C(=S)N1C`, the Potency was 18.4 µM (active).

As to `Cc1ccc(CNC(=O)c2cccc3c2C(=O)c2ccc(N4CCCCC4)cc2S3(=O)=O)cc1`, the Potency was 20.6 µM (active).

In the case of `CC(=O)Nc1cccc(-c2ccnc3c2CC(C(=O)NCc2cccs2)O3)c1` (stereo unspecified), the Potency entry was “inactive”.

`O=C1OC(Nc2nc(-c3ccc(F)cc3)cs2)c2ccccc21` (stereo unspecified): the Potency result was “inactive”.

Regarding `Cc1ccccc1-n1c(/C=C/c2c(C)n(C)c3ccccc23)nc2ccccc2c1=O`, the Potency was 8.2 µM (active).

On to `COc1cc(C(=O)N2CC(=O)Nc3ccccc32)cc(OC)c1OC`, for which the Potency result was “inactive”.

In the case of `CCN(CC)c1ccc(/C=C/c2cc(-c3ccccc3)c3ccccc3n2)cc1`, the Potency is 11.2 µM (active).

With `Fc1ccc(CNc2nc3ccccc3n3nnnc23)cc1`, the Potency is 16.4 µM (active).

Consider `O=C(Nc1ccc2c(c1)OCCO2)C(=O)c1c[nH]c2ccccc12`, for which the Potency result was “inactive”.

With `Cc1ccccc1N1C(=O)c2cccc3c(N(C)CCO)ccc(c23)C1=O`, the Potency was 20.6 µM (active).

In the case of `CCOC(=O)c1c(-c2ccc(OC)cc2)csc1/N=C/C1=C(O)CCCC1=O`, the Potency result is “inactive”.

Take `CCOc1ccccc1C1CC(=O)NC2=C1C(=O)CCC2` (stereo unspecified): the Potency entry is “inactive”.

`N#CC1=C(N)Oc2cc(N)ccc2C1c1ccccc1` (stereo unspecified): the Potency entry was “inactive”.

In the case of `O=C(Cc1nc2ccccc2[nH]c1=O)c1ccc(Cl)cc1`, the Potency was 20.6 µM (active).

As for `C/C(=N\NC(=S)NCc1ccccc1)c1cccs1`, the Potency entry was “inactive”.

Take `COc1cc2c(c(OC)c1OC)-c1ccc(N(C)CC(OC)OC)c(=O)cc1[C@@H](NC(C)=O)CC2`: the Potency result was “inactive”.

For `COc1ccc(N(C(=O)C(C)C)S(=O)(=O)c2cccs2)cc1`, the Potency result is “inactive”.

`O=C(Nc1cc(=O)[nH]c(=O)[nH]1)c1cc(Cl)ccc1Cl`: the Potency result was “inactive”.

Turning to `CCCN1CCc2c(sc(NC(=O)c3ccc(S(=O)(=O)N(C)c4ccccc4)cc3)c2C(N)=O)C1`, the Potency was 16.4 µM (active).

Take `C=CCN1C(=O)/C(=C2/Sc3ccc(OC)cc3N2CC)SC1=S`: the Potency was 14.6 µM (active).

`CC[n+]1c(/C=C/Nc2ccccc2)oc2ccc(OC)cc21`: the Potency was 20.6 µM (active).

Take `CCCn1nc(C(=O)N2CC(=O)Nc3ccccc32)c2ccccc2c1=O`: the Potency entry is “inactive”.

Regarding `COC(=O)C1C2CC3c4[nH]c5cc(OC)ccc5c4CCN3CC2CC(OC2CCCCO2)C1OC` (stereo unspecified), the Potency is 20.6 µM (active).

Turning to `CCc1ccc2c(c1)NC(=O)C2(C)Cc1ccccc1Cl` (stereo unspecified), the Potency entry is “inactive”.

For the molecule `CC(C)(C)NCC(=Cc1ccccc1)C(=O)c1ccccc1`, the Potency entry was “inactive”.

As to `O=C(NC1C/C(=N/O)c2cc3c(cc21)OCO3)C(F)(F)F` (stereo unspecified), the Potency result is “inactive”.

Take `COc1ccccc1Nc1c2c(nc3ccc(NC(=O)c4ccc(N(C)C)cc4)cc13)CCCC2`: the Potency entry is “inactive”.

Take `COc1cc(/C=C(/C#N)c2nc3ccccc3[nH]2)ccc1OC(=O)c1ccco1`: the Potency was 3.53 µM (active).

Take `Cc1cc(N(C)C)c(C)cc1/C=C/c1ccnc2ccccc12`: the Potency is 20.6 µM (active).

As to `COc1ccccc1N1CCN(C(=O)c2cc(=O)c3cc(C)cc(C)c3o2)CC1`, the Potency entry is “inactive”.

Take `CCn1c(O)c(/C=N/NC(=O)c2ccncc2)c(=O)n(CC)c1=S`: the Potency entry is “inactive”.

Regarding `COc1cccc2sc(Nc3nc(-c4cc5ccccc5oc4=O)cs3)nc12`, the Potency result is “inactive”.

`Cc1cc2c(cc(C(=O)OCC(=O)NCc3cccs3)n2C(C)C)o1`: the Potency entry was “inactive”.

For `CC(=O)c1cccc(NC(=O)/C=C/c2ccc([N+](=O)[O-])s2)c1`, the Potency is 8.2 µM (active).

On to `O=C(Nc1ncccn1)c1ccc([N+](=O)[O-])o1`, for which the Potency result is “inactive”.

In the case of `Cc1cccc(/C=C/C(=O)c2ccc([N+](=O)[O-])o2)c1`, the Potency entry was “inactive”.

Consider `CCc1cc[n+](-c2nc3ccccc3nc2[N-]S(=O)(=O)c2ccc(Br)s2)cc1`, for which the Potency is 20.6 µM (active).

For `COc1cccc(/C=N/NC(=O)c2cc3c(OC)c(OC)ccc3[nH]2)c1OC`, the Potency result is “inactive”.

Consider `Cc1noc(C)c1COc1cccc(C(=O)OC(C)C(=O)Nc2ccc3c(c2)OCO3)c1` (stereo unspecified), for which the Potency entry was “inactive”.

As to `N#C/C(=C/c1ccc(N2CCOCC2)o1)c1ccc(Cl)cc1`, the Potency was 1.46 µM (active).

Consider `CN(C)c1ccc(C2C=C(c3ccc(Cl)cc3OC(F)F)Nc3ncnn32)cc1` (stereo unspecified), for which the Potency result is “inactive”.

For `O=C(N/N=C\C=C\c1ccc([N+](=O)[O-])o1)c1cccs1`, the Potency was 15.8 µM (active).

`NC(=O)c1ccc(Cn2c(C(=O)c3cc(Cl)c(N)c(Cl)c3)c3ccccc3[n+]2[O-])cc1`: the Potency result is “inactive”.

On to `COc1cc(C2Nc3ccc4ncccc4c3C3=C2C(=O)CCC3)ccc1O` (stereo unspecified), for which the Potency result is “inactive”.

Turning to `COc1ccc(OC)c(NS(=O)(=O)c2ccc(Cl)s2)c1`, the Potency result is “inactive”.

`Nc1c(C(=O)C2CC2)sc2nc(-c3cccs3)cc(C(F)(F)F)c12`: the Potency was 2.31 µM (active).

Consider `Cc1ccc(CSc2nc(-c3ccc(C(C)(C)C)cc3)nc3cc(=O)[nH]n23)cc1`, for which the Potency entry was “inactive”.

As to `N#Cc1c(-c2ccccc2F)cc(C2CC2)nc1SCC(=O)c1cccs1`, the Potency is 17.7 µM (active).

Consider `Cc1cc(C(=O)N/N=C/c2ccc3c(c2)OCO3)c2ccccc2n1`, for which the Potency entry is “inactive”.

As to `Cc1ccc(-c2nc3ccccc3o2)cc1NC(=S)NC(=O)/C=C/c1ccco1`, the Potency entry was “inactive”.

In the case of `COc1ccc2nc(N3C(=O)/C(=C/c4ccccc4)NC3=S)sc2c1`, the Potency was 3.66 µM (active).

For the molecule `O=C(N/N=C/c1ccc([N+](=O)[O-])o1)c1cn2ccc3ccccc3c2n1`, the Potency entry is “inactive”.

Take `CC(C)n1c(O)c(N=Nc2ccc(Cl)nn2)c2ccccc21`: the Potency was 16.4 µM (active).

On to `N#C/C(=C\c1ccc(Cl)cc1)c1nc2ncccc2[nH]1`, for which the Potency result was “inactive”.

As to `COc1cc(OC)cc(C(=O)Nc2ccccc2C(=O)NC2CC2)c1`, the Potency result is “inactive”.

`COc1ccc(NCc2cc3cc4c(cc3n(CC(=O)Nc3cc(C)ccc3C)c2=O)OCCO4)cc1`: the Potency was 2.31 µM (active).

Regarding `COc1ccccc1NC1=NC(c2ccc(Cl)cc2)N=C(N)N1` (stereo unspecified), the Potency result is “inactive”.

For the molecule `CC(=O)Nc1ccc(CC(=O)NCCC(c2ccccc2)c2ccccc2)cc1`, the Potency entry is “inactive”.

Turning to `COc1ccc(/C=C2/CSC/C(=C/c3ccc(OC)c(OC)c3)C2=O)cc1OC`, the Potency result is “inactive”.

Turning to `COc1ccc(OC)c(NC(=O)Cn2cnc3onc(-c4ccc(Cl)cc4)c3c2=O)c1`, the Potency entry is “inactive”.

On to `COc1ccc(C(=O)N2CCN(c3cccc(Cl)c3)CC2)cc1S(=O)(=O)NC1CC1`, for which the Potency result is “inactive”.

For `COc1ccc(COc2cc(-c3cccc(OC)c3)nc3ccc(NC(=O)c4ccc(OC)cc4)cc23)cc1`, the Potency result is “inactive”.

As for `COc1ccccc1CCC(=O)Nc1ccc2c(c1)c(=O)n(C)n2-c1cccs1`, the Potency result was “inactive”.

As to `c1cncc(-c2nc(NCc3cccs3)c3ccccc3n2)c1`, the Potency result was “inactive”.

`COC(=O)c1ccc(NC(=O)CC2Nc3cc(C)c(C)cc3NC2=O)cc1` (stereo unspecified): the Potency is 23.1 µM (active).

For the molecule `COc1cc(/C=N/NC(=O)c2[nH]nc3c2CCc2ccccc2-3)ccc1O`, the Potency entry was “inactive”.

With `O=C(Cn1ncc(Cl)c(Cl)c1=O)N1CCN(S(=O)(=O)c2ccc3ccccc3c2)CC1`, the Potency entry was “inactive”.

Take `O=C(N/N=C/c1ccco1)c1cc(-c2ccncc2)nc2ccccc12`: the Potency entry is “inactive”.

As to `COc1cccc(N2CC(O)=C(c3nc4ccccc4s3)C2=N)c1`, the Potency result is “inactive”.

Regarding `Cc1cccc(N2CCN(C(=O)c3ccncc3)CC2)c1C`, the Potency entry is “inactive”.

As for `COc1ccc(C(=O)N/N=C/c2ccccc2OC(=O)c2ccccc2)cc1`, the Potency result was “inactive”.

Take `Nc1c(C(=O)Nc2ccccc2F)sc2nc(-c3ccco3)ccc12`: the Potency was 23.1 µM (active).

`CCn1ncc(/C=N\NC(=O)c2csc3ccccc23)c1C`: the Potency entry is “inactive”.

`CCOC(=O)CSc1nc2c(c(=O)[nH]1)C(C)(CC)Cc1ccccc1-2` (stereo unspecified): the Potency result was “inactive”.

Regarding `CC(=O)Nc1sc(/C(C#N)=C/c2ccc(Cl)c(Cl)c2)nc1-c1ccc(C)cc1`, the Potency was 5.8 µM (active).

`CC(=O)N1CCc2nc3sc(C(=O)c4ccc(F)cc4)c(N)c3c(C(F)(F)F)c2C1`: the Potency was 18.4 µM (active).
